Source: PubChem BioAssay AID1159580 (chemical genetic matrix, 2015)
The campaign covered roughly 5,500 compounds. About 2,000 (36%) were called active. Roughly 18% stayed inconclusive and do not appear here. Some of the results follow. Unmarked numbers belong to inactive results. Rule as the data show it: active = normalized growth mostly below about 0.91 (no sharp cut-off); inconclusive = no clear call, values can overlap the other calls; inactive = mostly above about 0.92.

Assay: chemical genetic growth profiling, strain panel (AID 1159580);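 also: tested at 20 µM; growth read once vehicle control cultures reached saturation at 30 °C; 1 = growth at the plate median or of vehicle wells; lower values mean less growth of the strain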
Conditions: S. cerevisiae deletion strains, growth OD
[1] = locus YDL101C, strain DUN1, active compounds read low
[2] = locus YHR030C, strain SLT2, active compounds read low
[3] = locus YHR079C, strain IRE1, active compounds read low
[4] = locus YJL095W, strain BCK1, active compounds read low
[5] = locus YJR066W, strain TOR1, active compounds read low
[6] = locus YLR113W, strain HOG1, active compounds read low
[7] = locus YNL183C, strain NPR1, active compounds read low
[8] = locus YOR231W, strain MKK1, active compounds read low
[9] = locus YPL256C, strain CLN2, active compounds read low
[10] = locus YAL013W, strain DEP1, active compounds read low
[11] = locus YBR229C, strain ROT2, active compounds read low
[12] = locus YDL134C, strain PPH21, active compounds read low
[13] = locus YDR150W, strain NUM1, active compounds read low
[14] = locus YEL061C, strain CIN8, active compounds read low
[15] = locus YGR078C, strain PAC10, active compounds read low
[16] = locus YHR087W, strain rtc3, active compounds read low
[17] = locus YJR043C, strain POL32, active compounds read low
[18] = locus YJR075W, strain HOC1, active compounds read low
[19] = locus YLR039C, strain RIC1, active compounds read low
[20] = locus YLR058C, strain SHM2 (second series), active compounds read low
[21] = locus YLR085C, strain ARP6, active compounds read low
[22] = locus YLR262C, strain YPT6, active compounds read low
[23] = locus YML094W, strain GIM5, active compounds read low
[24] = locus YMR219W, strain ESC1, active compounds read low
[25] = locus YNL153C, strain GIM3, active compounds read low
[26] = locus YNL298W, strain CLA4 (second series), active compounds read low
[27] = locus YNL322C, strain KRE1, active compounds read low
[28] = locus YNR030W, strain Alg12, active compounds read low
[29] = locus YOL006C, strain TOP1, active compounds read low
[30] = locus YPL055C, strain LGE1, active compounds read low
[31] = locus YPL241C, strain CIN2, active compounds read low
[32] = locus YPR135W, strain CTF4, active compounds read low

N#CC(C#N)=C/C=C(/Sc1nc2ccccc2s1)c1ccc(Br)cc1
normalized growth (locus YAR019C, strain CDC15, active compounds read low): 0.148 (active) | normalized growth (locus YBL105C, strain PKC1, active compounds read low): 0.157 (active) | normalized growth (locus YBR135W, strain CKS1, active compounds read low): 0.189 (active) | normalized growth (locus YBR136W, strain MEC1, active compounds read low): 0.206 (active) | normalized growth (locus YBR160W, strain CDC28, active compounds read low): 0.22 (active) | normalized growth (locus YDL017W, strain CDC7, active compounds read low): 0.207 (active) | normalized growth (locus YDL028C, strain MPS1, active compounds read low): 0.28 (active) | normalized growth [1]: 0.338 (active) | normalized growth (locus YDL108W, strain KIN28, active compounds read low): 0.289 (active) | normalized growth (locus YDL132W, strain cdc53, active compounds read low): 0.299 (active) | normalized growth (locus YDL214C, strain PRR2, active compounds read low): 0.144 (active) | normalized growth (locus YDR052C, strain DBF4, active compounds read low): 0.695 (active) | normalized growth (locus YDR054C, strain cdc34, active compounds read low): 0.145 (active) | normalized growth (locus YDR226W, strain ADK1, active compounds read low): 0.28 (active) | normalized growth (locus YDR477W, strain SNF1, active compounds read low): 0.144 (active) | normalized growth (locus YER123W, strain YCK3, active compounds read low): 0.217 (active) | normalized growth (locus YER133W, strain GLC7, active compounds read low): 0.168 (active) | normalized growth (locus YFL009W, strain cdc4, active compounds read low): 0.317 (active) | normalized growth (locus YFL029C, strain CAK1, active compounds read low): 0.153 (active) | normalized growth (locus YFR003C, strain YPI1, active compounds read low): 0.253 (active) | normalized growth (locus YFR019W, strain FAB1, active compounds read low): 0.146 (active) | normalized growth (locus YFR028C, strain CDC14, active compounds read low): 0.187 (active) | normalized growth (locus YGR040W, strain KSS1, active compounds read low): 0.156 (active) | normalized growth (locus YGR052W, strain FMP48, active compounds read low): 0.167 (active) | normalized growth (locus YGR092W, strain DBF2, active compounds read low): 0.155 (active) | normalized growth [2]: 0.124 (active) | normalized growth [3]: 0.17 (active) | normalized growth (locus YHR082C, strain KSP1, active compounds read low): 0.163 (active) | normalized growth (locus YHR205W, strain SCH9, active compounds read low): 0.0272 (active) | normalized growth (locus YIL147C, strain SLN1, active compounds read low): 0.215 (active) | normalized growth [4]: 0.116 (active) | normalized growth (locus YJL128C, strain PBS2, active compounds read low): 0.391 (active) | normalized growth (locus YJL157C, strain FAR1, active compounds read low): 0.118 (active) | normalized growth (locus YJR016C, strain ILV3, active compounds read low): 0.176 (active) | normalized growth (locus YJR066W, strain TOR1 (second series), active compounds read low): 0.114 (active) | normalized growth [5]: 0.156 (active) | normalized growth (locus YKL048C, strain ELM1, active compounds read low): 0.322 (active) | normalized growth (locus YKL067W, strain YNK1, active compounds read low): 0.137 (active) | normalized growth (locus YKL101W, strain HSL1, active compounds read low): 0.175 (active) | normalized growth (locus YKL193C, strain SDS22, active compounds read low): 0.155 (active) | normalized growth (locus YKL203C, strain TOR2, active compounds read low): 0.158 (active) | normalized growth [6]: 0.218 (active) | normalized growth (locus YLR133W, strain CKI1, active compounds read low): 0.149 (active) | normalized growth (locus YLR403W, strain SFP1, active compounds read low): 0.0212 (active) | normalized growth (locus YML070W, strain DAK1, active compounds read low): 0.172 (active) | normalized growth (locus YMR001C, strain CDC5, active compounds read low): 0.126 (active) | normalized growth (locus YMR205C, strain PFK2 (second series), active compounds read low): 0.138 (active) | normalized growth (locus YMR277W, strain FCP1, active compounds read low): 0.144 (active) | normalized growth (locus YNL006W, strain LST8, active compounds read low): 0.13 (active) | normalized growth (locus YNL020C, strain ARK1, active compounds read low): 0.142 (active) | normalized growth (locus YNL161W, strain CBK1, active compounds read low): 0.164 (active) | normalized growth [7]: 0.153 (active) | normalized growth (locus YNL207W, strain RIO2, active compounds read low): 0.21 (active) | normalized growth (locus YNL222W, strain SSU72, active compounds read low): 0.177 (active) | normalized growth (locus YNL307C, strain MCK1 (second series), active compounds read low): 0.137 (active) | normalized growth (locus YOL078W, strain AVO1, active compounds read low): 0.154 (active) | normalized growth (locus YOL136C, strain PFK27, active compounds read low): 0.161 (active) | normalized growth (locus YOR061W, strain CKA2, active compounds read low): 0.174 (active) | normalized growth (locus YOR119C, strain RIO1, active compounds read low): 0.155 (active) | normalized growth [8]: 0.171 (active) | normalized growth (locus YOR329C, strain SCD5, active compounds read low): 0.164 (active) | normalized growth (locus YPL031C, strain PHO85, active compounds read low): 0.135 (active) | normalized growth (locus YPL153C, strain RAD53, active compounds read low): 0.133 (active) | normalized growth (locus YPL204W, strain HRR25, active compounds read low): 0.142 (active) | normalized growth (locus YPL209C, strain IPL1, active compounds read low): 0.159 (active) | normalized growth [9]: 0.216 (active) | normalized growth (locus YPR025C, strain CCL1, active compounds read low): 0.181 (active) | normalized growth (strain NNK1, active compounds read low): 0.304 (active) | normalized growth (strain TSCII, active compounds read low): 0.157 (active)

CC(C)(O/N=C(/C(=O)N[C@@H]1C(=O)N2C(C(=O)[O-])=C(C[n+]3ccccc3)CSC12)c1csc(N)n1)C(=O)O (stereo partly specified)
normalized growth [2]: 1.02 | normalized growth [3]: 1.02 | normalized growth [4]: 1.01 | normalized growth [5]: 0.95 | normalized growth [6]: 1.05 | normalized growth [7]: 0.962 | normalized growth [8]: 1.02 | normalized growth [9]: 1.03

COc1ccc(-c2c(C)nc3ccc(Cl)cc3c2-c2ccccc2)cc1OC
normalized growth [10]: 0.91 (active) | normalized growth [11]: 0.937 | normalized growth [1]: 0.945 | normalized growth [12]: 0.914 (active) | normalized growth [13]: 0.861 | normalized growth [14]: 0.949 | normalized growth [15]: 0.935 | normalized growth [2]: 0.759 | normalized growth [16]: 0.913 | normalized growth [17]: 0.977 | normalized growth [18]: 0.819 (active) | normalized growth (locus YKL190W, strain CNB1, active compounds read low): 0.98 | normalized growth [19]: 0.821 | normalized growth [20]: 0.986 | normalized growth [21]: 0.785 | normalized growth [22]: 0.948 | normalized growth [23]: 0.933 | normalized growth [24]: 0.947 | normalized growth (locus YMR307W, strain GAS1, active compounds read low): 0.546 (active) | normalized growth (locus YNL128W, strain TEP1, active compounds read low): 1.01 | normalized growth [25]: 0.972 | normalized growth [26]: 1 | normalized growth [27]: 0.98 | normalized growth [28]: 0.889 | normalized growth [29]: 0.817 | normalized growth [30]: 0.798 | normalized growth [31]: 0.85 (active) | normalized growth [32]: 0.754

COc1cc(C2N=C(c3ccc(Cl)cc3)SC(c3ccc(Cl)cc3)=N2)cc(OC)c1OC
normalized growth [10]: 1 | normalized growth [11]: 1.01 | normalized growth [1]: 1.02 | normalized growth [12]: 1.03 | normalized growth [13]: 1.02 | normalized growth [14]: 0.997 | normalized growth [15]: 1.01 | normalized growth [2]: 0.991 | normalized growth [16]: 1.02 | normalized growth [17]: 1.03 | normalized growth [18]: 0.991 | normalized growth [19]: 1.02 | normalized growth [20]: 1.04 | normalized growth [21]: 1 | normalized growth [22]: 1.03 | normalized growth [23]: 1 | normalized growth [24]: 1 | normalized growth (locus YMR263W, strain SAP30, active compounds read low): 0.949 | normalized growth [25]: 1.01 | normalized growth [26]: 1.02 | normalized growth [27]: 1 | normalized growth [28]: 1.03 | normalized growth [29]: 0.891 | normalized growth [30]: 0.974 | normalized growth [31]: 1.01 | normalized growth [32]: 1.09
